From PubChem BioAssay (Tox21)
Records with an inconclusive call do not appear. Where a call stands in place of a potency, no number is given. A number with no mark means an inactive call. Activity calls are given as the source filed them. The call rests on the fitted dose curve; in most records, active means well fitted inhibition curve with a large enough effect in the repeat runs; inconclusive means weak or mixed curves; inactive means flat fitted curve, though single readings scatter.

target: Luciferin 4-monooxygenase (Photinus pyralis) (UniProt P08659); test: qHTS assay to identify small molecule inhibitors of firefly luciferase (AID 1224835); further: nearly all actives have a fitted effect of over 25% in size; details: purified P. pyralis luciferase, luminescence inhibition; series mostly up to 115 µM
From the text: U.S. Tox21 Program National Center for Advancing Translational Sciences [NCATS] NIH Chemical Genomics Center [NCGC] U.S. Environmental Protection Agency [EPA] National Institutes of Environmental Health Sciences [NIEHS] National Toxicology Program [NTP] U.S. Food and Drug Administration [FDA] Tox21 Assay Overview: Firefly (Photinus pyralis) luciferase is one of the most commonly used transcriptional reporters. Firefly luciferase reporter-gene assays are generally considered one of the most sensitive assay types (Wood, 1995; Wood, 1998). However, it was initially observed, in 1991, by Thompson et al., that compounds that resemble the substrates of firefly luciferase (FLuc) can act as competitive inhibitors of the enzyme, and that these compounds, upon interaction with luciferase in the cell, can actually stabilize the protein and increase its half-life. Previous profiling work by other groups to determine the prevalence of compounds that affect FLuc enzymatic activity (PubChem AID 411) identified that ~3% of the MLSMR library (then at ~72K) inhibited FLuc. […] Thus the Tox21 10K library is profiled for activity against FLuc using a biochemical assay of purified FLuc and KM concentrations of FLuc substrates (D-luciferin and ATP).
These assay plates were then treated with 23nL of compound or DMSO using a Kalypsys pin tool, which allows for delivery of a 6-point interplate titration of each compound to the assay plate (quantitative HTS.) 1 uL of firefly luciferase mix (containing 50 mM Tris acetate, pH 7.6, 0.04 uM P. pyralis luciferase, 0.01% Tween, 0.05% BSA and dH2O) was then delivered by FRD to each well. Luciferase activity was then measured using a ViewLux CCD imager.

Luciferin 4-monooxygenase (Photinus pyralis), sequence (P08659 whole entry, looked up): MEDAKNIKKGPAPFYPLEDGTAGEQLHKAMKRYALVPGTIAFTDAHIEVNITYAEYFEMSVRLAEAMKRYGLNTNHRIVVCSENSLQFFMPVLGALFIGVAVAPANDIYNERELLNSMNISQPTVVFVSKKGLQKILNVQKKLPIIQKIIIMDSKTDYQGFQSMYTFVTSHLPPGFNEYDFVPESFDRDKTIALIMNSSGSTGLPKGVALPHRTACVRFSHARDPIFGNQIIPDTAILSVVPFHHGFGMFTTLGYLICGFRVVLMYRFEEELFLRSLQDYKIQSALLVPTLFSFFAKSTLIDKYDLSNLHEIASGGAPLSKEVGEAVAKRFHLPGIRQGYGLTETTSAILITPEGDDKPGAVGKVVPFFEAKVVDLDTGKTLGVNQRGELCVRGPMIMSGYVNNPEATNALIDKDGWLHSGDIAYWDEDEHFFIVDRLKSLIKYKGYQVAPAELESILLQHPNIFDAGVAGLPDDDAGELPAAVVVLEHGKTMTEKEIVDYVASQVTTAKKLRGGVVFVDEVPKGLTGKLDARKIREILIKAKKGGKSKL

Compound	Potency	activity change, negative = inhibition
O=C1OCCN1/N=C/c1ccc([N+](=O)[O-])o1	inactive	
C[Si]1(C)O[Si](C)(C)O[Si](C)(C)O1	inactive	
C1COCO1	inactive	
CCC(C)=O	inactive	
NC(=O)Nc1ccc(Cl)c(Cl)c1	inactive	
COC(=O)CC(=O)C(C)(C)C	inactive	
[O]=[Bi]		1.77% [at 10.5 µM]
CO[C@H]1O[C@H](CO)[C@@H](O)[C@H](O)[C@H]1O	inactive	
C=CC(=O)NCOCC(C)C	inactive	
Cc1cc(O)c2c(O)c3c(O)cccc3cc2c1	inactive	
CCCCCCCCCCCCCCC[C@H](O)[C@@H](N)CO	inactive	
CCC(C(=O)OCCN(CC)CC)c1ccccc1 (stereo not given)	inactive	
COCc1c(C(C)C)nc(C(C)C)c(/C=C/[C@@H](O)C[C@@H](O)CC(=O)O)c1-c1ccc(F)cc1	inactive	
CCCOC(=O)c1ccc(N)cc1	inactive	
CCC(=O)Oc1ccc(/C(CC)=C(\CC)c2ccc(OC(=O)CC)cc2)cc1	inactive	
O=C1NCCN1	inactive	
CCNC(=O)N1CCN(CCCC(c2ccc(F)cc2)c2ccc(F)cc2)CC1	inactive	
O=C(CCC1CCN(Cc2ccccc2)CC1)c1ccc2c(c1)NCCCC2	inactive	
CC(C)(C)CC(C)(C)c1ccc(OCCO)cc1	inactive	
Cc1nc2ccccn2c(=O)c1CCN1CCC(C(=O)c2ccc(F)cc2)CC1	inactive	

Compound	Potency	activity change, negative = inhibition
CC(CCO)CCc1ccccc1 (stereo not given)	inactive	
Oc1cc(O)c(Cl)cc1Cl	inactive	
Cc1ccnc2ccccc12	inactive	
COC(=O)[C@@H]1CC2=CC(=O)CC[C@]2(C)[C@@]23O[C@@H]2C[C@@]2(C)[C@@H](CC[C@@]24CCC(=O)O4)[C@H]13	inactive	
CC(C)CCCC(=O)O	inactive	
Cc1cnc(C)c(C)n1	inactive	
CC[C@@H]([C@H](C)O)n1ncn(-c2ccc(N3CCN(c4ccc(OC[C@@H]5CO[C@@](Cn6cncn6)(c6ccc(F)cc6F)C5)cc4)CC3)cc2)c1=O	inactive	
c1cnc2c(n1)CCCC2	inactive	
CC1=NN(c2ccc(C(=O)O)cc2)C(=O)C1	inactive	
O=C(Nc1ccccc1)Nc1ccccc1	6.36 µM (active)	
Brc1cc(-c2ccc(Br)c(Br)c2Br)cc(Br)c1Br	inactive	
O=C(O)C(Cc1cc(I)c(O)c(I)c1)c1ccccc1 (stereo not given)	inactive	
CC(=O)OCC(=O)[C@H]1CC[C@H]2[C@@H]3CCC4=CC(=O)CC[C@]4(C)[C@H]3CC[C@]12C	inactive	
CCCC1C(CC)=CC(CC)=CN1c1ccccc1 (stereo not given)	inactive	
COC(=O)c1cc(S(N)(=O)=O)ccc1OC	inactive	
Nc1nc(Cl)nc2c1ncn2[C@@H]1O[C@H](CO)[C@@H](O)[C@@H]1F	inactive	
CC1CC(=O)NN=C1c1ccc(NCC(C)(C)NCC(O)COc2cc(Cl)ccc2C#N)cc1 (stereo not given)	inactive	
Cc1cc(S(=O)(=O)O)ccc1N=Nc1c(O)ccc2ccccc12	25.2 µM (active)	
CC(=O)N(c1onc(C)c1C)S(=O)(=O)c1ccc(N)cc1	inactive	
CC[C@H](NC(=O)c1cc(F)ccc1NS(=O)(=O)c1cccc2cccnc12)c1ccccc1	inactive	
